# High-throughput results: PubChem BioAssay, National Center for Advancing Translational Sciences (NCATS)
# G9a inh = qHTS Assay for Inhibitors of Histone Lysine Methyltransferase G9a; Histone-lysine N-methyltransferase EHMT2 (Homo sapiens), Q96KQ7; G9a H3K9 monomethylation, AlphaScreen, 2 h; Potency, µM (titrated, usually from 102 µM), without a hit: at the top dose activity, negative = inhibition, actives largely listed as inhibitors; 8.8% of 350,000 active; also: potency is read from the fitted curve at half-maximal effect; nearly all actives have a fitted effect of over 75% in size
#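 Methyltransferase reactions run at room temperature for 2 h (20 nM enzyme, 500 nM biotin-H3K9 peptide, 20 uM SAM) after a 15 min compound preincubation; product detected by AlphaScreen beads and anti-H3K9me1 antibody.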
# CCT modulator = High-Throughput Screening for Modulators of Cytosolic Chaperonin Activity; purified chaperonin ATPase assay, HTRF ADP detection, 30 min; activity change, % (test concentration not listed), hits read low; 0.3% of 360,000 active; in the data active = activity change below about -30%
#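 TRiC (40 or 20 nM final, by batch activity) in 30 mM Tris pH 7.4, 100 mM KCl, 5 mM MgCl2, 1 mM DTT was treated with compound at 76 uM single dose, then 10 uM ATP, 30 min at 37 °C. ADP was read by HTRF Transcreener.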
# VDR inhibitor = Inhibitors of the vitamin D receptor (VDR): qHTS. Potency, µM, inactives show max response, negative = inhibition, hits mostly inhibitors. AID 504847, 2011. Vitamin D3 receptor (Homo sapiens), P11473. VDR-SRC2-3 peptide fluorescence polarization, 2 h. 0.93% of 400,000 active; also: potency is read from the fitted curve at half-maximal effect
#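 Measured by FP: displacement of SRC2-3 coactivator peptide from VDR by library compounds, following a two-hour ambient incubation.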
# MmCpn inh = Inhibitors of TCP-1 ring complex (TRiC) of Methanococcus maripaludis (MmCpn): qHTS | Chaperonin Mm-Cpn (Methanococcus maripaludis) | purified Mm-Cpn ATPase, ADP Transcreener TR-FRET | Potency, µM (highest dose often 76.9 µM), without a hit: at the highest dose activity, negative = inhibition, usual class: inhibitors | 0.031% of 330,000 active; also: potency is read from the fitted curve at half-maximal effect; nearly all actives have a fitted effect of over 80% in size
#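 Quantitative HTS used 25 nM Mm-CPN and 10 uM ATP in magnesium/KCl Tris buffer, pH 7.4, with 1 mM DTT. Hydrolysis ran 30 min at 37°C; ADP was read by HTRF.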
# PLK1 PBD inh = qHTS for Inhibitors of PLK1-PDB (polo-like kinase 1 - polo-box domain): Primary Screen | Potency, µM, inactives show max response, negative = inhibition, usual class: inhibitors | 2.8% of 360,000 active | Plk1 PBD binding of FITC phosphopeptide, fluorescence polarization | Serine/threonine-protein kinase PLK1 (Homo sapiens), P53350 | AID 720504, 2013; also: potency is read from the fitted curve at half-maximal effect; series mostly up to about 57 µM; nearly all actives have a fitted effect of over 65% in size
# Target sequence (P53350 whole entry, looked up, the tested form may be a part): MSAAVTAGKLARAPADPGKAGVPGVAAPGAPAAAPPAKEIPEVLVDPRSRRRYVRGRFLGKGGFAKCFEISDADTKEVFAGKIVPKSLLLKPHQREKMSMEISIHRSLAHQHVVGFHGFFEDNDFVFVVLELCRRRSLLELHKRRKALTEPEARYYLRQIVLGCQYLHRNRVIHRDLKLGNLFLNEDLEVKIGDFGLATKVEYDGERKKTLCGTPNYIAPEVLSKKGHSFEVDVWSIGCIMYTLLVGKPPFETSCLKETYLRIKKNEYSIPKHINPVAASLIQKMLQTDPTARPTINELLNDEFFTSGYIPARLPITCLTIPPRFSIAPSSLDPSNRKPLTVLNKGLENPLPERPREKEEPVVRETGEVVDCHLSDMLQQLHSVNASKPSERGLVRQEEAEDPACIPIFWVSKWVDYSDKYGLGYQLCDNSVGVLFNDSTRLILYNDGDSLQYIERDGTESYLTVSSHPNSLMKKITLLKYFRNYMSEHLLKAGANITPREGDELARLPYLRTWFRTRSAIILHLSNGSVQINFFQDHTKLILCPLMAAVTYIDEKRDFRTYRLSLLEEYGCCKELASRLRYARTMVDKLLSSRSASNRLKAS
# Sfp PPTase inh = qHTS Assay for Inhibitors of Bacillus subtilis Sfp phosphopantetheinyl transferase (PPTase) | 4'-phosphopantetheinyl transferase ffp (Bacillus subtilis), Q9F4F7 | Biochemical Sfp PPTase activity, qHTS | Potency, µM, for inactives: largest response in the series, negative = inhibition, hits mostly inhibitors | 3.5% of 310,000 active;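 also: the enzyme is Sfp with the accession as filed and its product quenches rhodamine fluorescence; potency is read from the fitted curve at half-maximal effect; 0% = enzyme reaction without inhibitor and -100% = no enzyme wells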
#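 Buffer: 50 mM Hepes-Na pH 7.6, 10 mM MgCl2, 0.01% Nonidet P-40, 0.01% BSA. Enzyme 15 nM, pre-exposed to compound 15 min; substrates then added and fluorescence change tracked over 30 min.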
# * marks the source's active call; other numbers are inactive results; ? = inconclusive; . = not tested or not shown; [ ] = another dose, or the depositor's remark. Sampled rows, rich in hits. Any-hit rate of the full collection: about 10%. Unless noted, calls follow the shape of the dose curve; as a rule, active = well fitted curve in the direction sought with a large enough effect; inconclusive = small, poorly fitted or top-dose-only effect, or another doubt; inactive = no such curve, though single readings can be large; an effect the other way counts as inactive or inconclusive. Unless noted, % is scaled to controls: 0 for no effect and ±100 for the full control effect.
SMILES,G9a inh,CCT modulator,VDR inhibitor,MmCpn inh,PLK1 PBD inh,Sfp PPTase inh
COC(=O)C1CCN(c2ccc([N+](=O)[O-])cc2)CC1,4%,-66*,-10%,-3%,4%,20%
Cc1ccc(-c2nc3cc(Cl)ccc3o2)cc1NC(=O)COc1ccc(F)cc1,3%[59 µM],.,7%,.,.,.
Cc1ccc(CN2CCSc3ccc(C(=O)N4CCN(c5ccc(Cl)cc5)CC4)cc32)cc1,3.2µM*,.,5%,.,.,.
Cc1ccc(C)c(NC(=O)CN2C(=O)C3(SCC(=O)N3c3ccc(C)c(C)c3)c3ccccc32)c1 (stereo not given),-22%[59 µM],.,7%,.,.,.
COc1ccccc1-c1ccnc2c(-c3ccc(Br)cc3)c(C)nn12,6%[59 µM],.,-6%,.,.,.
COc1ccc(-c2cc(C(=O)Nc3nc4c(C)cccc4s3)c3ccccc3n2)cc1OC,?,1,3%,0%,-9%,-8%
CCN(CC)c1ccc(-c2nnc(SCC(=O)N(CCOC)c3c(N)n(CC(C)C)c(=O)[nH]c3=O)o2)cc1,-51%,0,-5%,-3%,-9%,.
CCOC(=O)c1cc(S(=O)(=O)N2CCN(c3ccc(C)cc3C)CC2)[nH]n1,4µM*,.,-5%,.,.,.
Cc1c(C)n(C)c2ccc(C(=O)NCCCN3CCN(c4ccc(F)cc4)CC3)cc12,40µM*,0,0%,-3%,-11%,-12%
Cc1noc(C)c1C(=O)N1CCC[C@@]2(CCN(c3cccc(-c4ccccc4)c3)C2)C1,-6%[12.7 µM],.,40µM*,.,.,2%
COc1ccc(N(CC(=O)NCCc2ccccc2)C(=O)CCC(=O)Nc2nccs2)cc1,56µM*,-3,13%,2%,-6%,11%
c1ccc(-c2nc(N3CCCCCC3)c3ccccc3n2)nc1,-31%,3,3%,0%,-5%,-29%
CCOc1ccc(C(=O)OCc2nnc(-c3cccs3)o2)cc1OC,13%[59 µM],-72*,-8%,-2%,-2%,-1%
COCCCN(C(=S)NC(=O)C(C)(C)C)c1c(N)n(Cc2ccccc2)c(=O)[nH]c1=O,-6%,1,-5%,2%,?,-29%
C=CCOc1c(CNc2ccc3[nH]c(=O)[nH]c3c2)cccc1OC,.,-4,-1%,-2%,27µM*,4%
CCCSCCCNC(=O)C1CCCN(c2nn3cc(-c4ccc(OC)cc4)nc3s2)C1 (stereo not given),?,.,5%,.,.,.
CCN(CC)CCN1C(=O)C(O)=C(C(=O)c2cccs2)C1c1ccccn1 (stereo not given),32µM*,-1,-2%,1%,-2%,56µM*
Oc1ccc2ccccc2c1CNc1ccc(Br)cc1,5µM*,-3,?,-4%,6.7µM*,-15%
O=C(N/N=C/c1cc(Cl)ccc1O)c1ccncc1,62%[12.7 µM],-1,?,4%,3.4µM*,1%
CCN1CCCC1CN(Cc1cc2cc(C)cc(C)c2[nH]c1=O)C(=O)Nc1ccccc1OC (stereo not given),50µM*,-2,0%,-3%,-6%,-18%
Cc1ccc2nc3sc(C(=O)NCc4ccco4)c(N)c3cc2c1,1.6µM*,-2,-3%,-7%,32%,4%
CCc1cccc(NC(=O)CCc2nc3cccnc3n2-c2ccccc2)c1,-7%[59 µM],.,-21%,.,.,.
O=C(N/N=C/c1cccnc1)c1ccc(NC(=O)c2cccc(Cl)c2)cc1,32µM*,-4,9%,0%,-11%,7%
CCc1ccccc1NC(=O)N1CCN(Cc2nc3ccc(C)cc3o2)CC1,3%[12.7 µM],.,7%,.,.,.
CCc1cccc(NC(=O)CN(c2ccc(C)cc2)S(=O)(=O)c2cccs2)c1,-2%[59 µM],.,-19%,.,.,.
SMILES,G9a inh,CCT modulator,VDR inhibitor,MmCpn inh,PLK1 PBD inh,Sfp PPTase inh
Cc1ccc(C(=O)OCC(=O)Nc2sc3c(c2C#N)CCCCC3)cc1NC(=O)c1ccco1,-11%[59 µM],1,18%,0%,-6%,12%
CCN1CCn2c3c(c4cccc(C)c42)CCCC31 (stereo not given),71µM*,-1,15%,0%,6%,-5%
CCC(=O)N1CCN(c2ccc(NC(=O)COc3ccccc3Cl)cc2)CC1,16µM*,-1,-12%,-3%,1%,10%
CCN(CC(F)(F)C(F)F)S(=O)(=O)c1ccc(NC(=O)OC)cc1,53%[59 µM],-1,?,-3%,3.8µM*,23%
O=c1oc2ccccc2nc1/C=C(O)/C=C\c1ccccc1,56µM*,1,?,-4%,-5%,-18%
O=[N+]([O-])c1cccc(S(=O)(=O)c2ccc(NCCO)c([N+](=O)[O-])c2)c1,-29%,4,?,3%,13µM*,5%
O=C1CC(NCC2CCCO2)C(=O)N1c1ccc(Cl)cc1 (stereo not given),45µM*,-1,-16%,-2%,-9%,-8%
CNc1nc(-c2c[nH]c3ccccc23)cs1,35µM*,-14,?,-15%,?,56µM*
Fc1ccccc1N1CCN(CC2CCCCC2)CC1,19%[0.501 µM],-2,-13%,0%,-5%,-7%
Cc1cc(C)c2[nH]c(=O)c(C(c3nnnn3CC3CCCO3)N3CCC(C)CC3)cc2c1 (stereo not given),?,-3,-12%,0%,-16%,-21%
Cc1nc(S(=O)(=O)c2ccc(Cl)cc2)c(NCc2ccccc2)o1,45µM*,-1,-9%,1%,1%,-17%
Cc1ccccc1-n1c(=O)c2c(n3cnnc13)-c1ccccc1CC21CCCCC1,-8%[59 µM],2,9%,0%,-6%,-4%
Oc1ccc(Nc2nc(-c3ccccc3F)nc3ccccc23)cc1,?,-3,16%,3%,-2%,10%
NC(=S)NNc1cccc2cccnc12,18µM*,1,?,-5%,?,3.2µM*
Cc1cc(C)c(C#N)c(Nc2ccccc2Cl)n1,15%[12.7 µM],-5,11%,1%,-4%,5%
Cc1noc(/C=C/c2cccnc2)c1[N+](=O)[O-],45µM*,2,?,-14%,-3%,3%
COc1cc(/C=N\NC(=O)c2ccc(-c3ccccc3)cc2)cc(OC)c1O,?,-1,18%,2%,-4%,4%
CCN(CCCNC(=O)c1cn(CC)c2ccc(S(=O)(=O)N(C)C)cc2c1=O)c1cccc(C)c1,35µM*,1,14%,-5%,-5%,-10%
COc1ccc(S(=O)(=O)N2CCC(C(=O)NCc3ccc(C)cc3)CC2)cc1,-11%,-2,-12%,1%,?,17%
CCOc1ccc(OCC)c(NS(=O)(=O)c2cc(-c3cc(C)no3)ccc2C)c1,-14%[59 µM],.,16%,.,.,.
O=C(NCc1ccccc1)c1ccc2c(c1)nc1n2CCOC1,-7%[59 µM],.,12%,.,.,.
CCOC(=O)C(C#N)=C1CCN(Cc2ccccc2)CC1,?,-4,-15%,-2%,-16%,11%
O=c1c(-c2cccs2)nc2cnc(N3CCOCC3)nc2n1-c1ccccc1,14%[0.501 µM],.,-18%,.,.,5%
